G9a block – G9a (human) methyltransferase inhibition | G9a H3K9 monomethylation, AlphaScreen, 2 h | Potency, µM (series often up to 102 µM), inactives show at the top dose activity, negative = inhibition, most hits filed as inhibitors | AID 504332 | 350,000 tested, 8.8% active | Q96KQ7; also: % is scaled to controls: 0 for no effect and ±100 for the full control effect; nearly all actives have a fitted effect of over 75% in size
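G9a (20 nM) preincubated 15 min RT with compounds, then 500 nM biotinylated H3K9 peptide and 20 uM SAM added; 2 h RT reaction. Monomethyl-H3K9 product detected by AlphaScreen with anti-H3K9me1 antibody, streptavidin donor and anti-rabbit IgG acceptor beads.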
HP1b binding inh – inhibitors of HP1-beta chromodomain binding to methylated histone tails; P83916; AlphaScreen HP1-beta / biotin-H3K9me3 peptide binding; Potency, µM (doses to about 114 µM), for inactives: at the top dose activity change, negative = inhibition, actives largely listed as inhibitors; 390,000 tested, 0.56% active; AID 540317; also: nearly all actives have a fitted effect of over 70% in size
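Compound inhibition of the preformed complex between 50 nM HP1-beta and 50 nM biotinylated H3K9me3 peptide was read by AlphaScreen. Buffer was PBS pH 7.4 with 0.01% Tween-20. Incubations ran 30 min at room temperature, with 10 ug/mL donor/acceptor beads.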
PLK1 PBD inh – blocks phosphopeptide binding to human PLK1 polo-box domain; P53350; Plk1 PBD binding of FITC phosphopeptide, fluorescence polarization; Potency, µM, for inactives: max response, negative = inhibition, hits mostly inhibitors; 360,000 tested, 2.8% active; also: series mostly up to about 57 µM; % is scaled to controls: 0 for no effect and ±100 for the full control effect; nearly all actives have a fitted effect of over 65% in size
JMJD2A Tudor – blocks the human JMJD2A Tudor domain; O75164; AlphaScreen JMJD2A-Tudor / H3K4me3 peptide binding; Potency, µM (highest dose often 114 µM), without a hit: top-dose activity change, negative = inhibition, most hits filed as inhibitors; 390,000 tested, 4.4% active; also: % is scaled to controls: 0 for no effect and ±100 for the full control effect; nearly all actives have a fitted effect of over 50% in size
Target sequence (O75164 whole entry, looked up, the tested form may be a part): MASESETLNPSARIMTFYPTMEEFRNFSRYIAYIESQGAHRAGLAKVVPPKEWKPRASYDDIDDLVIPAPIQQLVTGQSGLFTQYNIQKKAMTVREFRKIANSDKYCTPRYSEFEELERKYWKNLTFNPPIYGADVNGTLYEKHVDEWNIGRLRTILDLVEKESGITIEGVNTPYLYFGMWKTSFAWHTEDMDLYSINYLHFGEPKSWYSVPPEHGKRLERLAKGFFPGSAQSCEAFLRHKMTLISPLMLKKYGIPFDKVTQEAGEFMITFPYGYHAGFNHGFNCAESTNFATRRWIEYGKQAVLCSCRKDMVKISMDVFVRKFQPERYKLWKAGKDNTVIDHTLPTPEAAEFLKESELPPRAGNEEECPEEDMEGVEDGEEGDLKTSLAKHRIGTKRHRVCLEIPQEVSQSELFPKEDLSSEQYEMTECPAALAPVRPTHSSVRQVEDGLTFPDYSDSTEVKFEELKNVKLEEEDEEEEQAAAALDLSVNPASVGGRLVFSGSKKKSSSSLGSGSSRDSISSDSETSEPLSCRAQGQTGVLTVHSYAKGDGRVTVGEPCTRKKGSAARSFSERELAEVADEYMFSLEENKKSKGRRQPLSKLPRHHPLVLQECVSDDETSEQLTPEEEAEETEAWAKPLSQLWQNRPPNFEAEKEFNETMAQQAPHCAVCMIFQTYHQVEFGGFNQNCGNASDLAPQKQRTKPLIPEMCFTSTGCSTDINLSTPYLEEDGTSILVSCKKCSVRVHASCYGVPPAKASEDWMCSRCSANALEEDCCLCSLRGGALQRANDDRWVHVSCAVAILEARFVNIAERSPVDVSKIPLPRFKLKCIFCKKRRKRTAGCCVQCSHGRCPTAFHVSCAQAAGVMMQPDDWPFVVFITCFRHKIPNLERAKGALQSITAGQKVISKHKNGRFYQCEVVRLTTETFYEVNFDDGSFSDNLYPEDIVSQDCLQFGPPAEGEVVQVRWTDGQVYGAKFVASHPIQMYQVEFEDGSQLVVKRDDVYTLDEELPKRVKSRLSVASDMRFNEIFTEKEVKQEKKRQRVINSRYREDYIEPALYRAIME
ALOX12 inh – ALOX12 (human) lipoxygenase inhibition; P18054; purified 12hLO, xylenol orange hydroperoxide absorbance; Potency, µM (doses to about 108 µM), inactives show at the top dose activity change, negative = inhibition, actives largely listed as inhibitors; 580,000 tested, 1.1% active; AID 1671190; also: % is scaled to controls: 0 for no effect and ±100 for the full control effect
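Purified human 12hLO (150 nM final) in 25 mM Hepes, 0.01% Triton X-100, pH 7.0 was preincubated 15 min at room temperature with compound. Then 40 uM arachidonic acid was added, 30 min. Hydroperoxide was read by Fe-XO absorbance ratio 573/405 nm.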
BAZ2B block – BAZ2B (human) inhibition. Q9UIF8. AlphaScreen BAZ2B-H3K14Ac peptide displacement. Potency, µM (highest dose often 114 µM), for the others: top-dose activity change, negative = inhibition, actives largely listed as inhibitors. 360,000 tested, 4.4% active; also: % is scaled to controls: 0 for no effect and ±100 for the full control effect; nearly all actives have a fitted effect of over 60% in size
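BAZ2B 50 nM plus b-H3(5-23)K14Ac 50 nM, PBS pH 7.4/0.01% Tween-20, 30 min RT; compound added (max 110 uM), 30 min RT; streptavidin donor/Ni-chelate acceptor beads 10 ug/mL final, 20 min dark; AlphaScreen read.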
* = called active by the depositor; ? = inconclusive; · = no result shown; ! = not active in a repeat; [ ] = another dose, or the depositor's remark. Only some compounds are listed: those with a hit (about 9% of all), similar ones and a draw of the others. Calls follow the shape of the dose curve; as a rule, active = well fitted curve in the direction sought with a large enough effect; inconclusive = small, poorly fitted or top-dose-only effect, or another doubt; inactive = no such curve, though single readings can be large; an effect the other way counts as inactive or inconclusive. Potency is read from the fitted curve at half-maximal effect.

SMILES	G9a block	HP1b binding inh	PLK1 PBD inh	JMJD2A Tudor	ALOX12 inh	BAZ2B block
CC[C@H]1CN2CC[C@H]1C[C@@H]2CNC(=O)COc1ccccc1	·	·	·	·	69%[176 µM]	·
Cc1ncc2c(n1)C[C@@H]1CC[C@H]2N1C(=O)Nc1ccc(F)cc1F	·	·	·	·	3%	·
N#Cc1ccc(NC(=O)CN2CCN(C(=O)c3cccs3)CC2)cc1Cl	40µM*	29%	-2%	-9%	-5%	-7%
Fc1ccc(F)c(C(Cl)(Cl)Cl)c1	·	·	·	·	8%	·
Cc1ccccc1C1=NCC(=O)N(CC(=O)NCc2ccco2)c2sc3c(c21)CCCC3	-16%[12.7 µM]	-16%	-14%	89µM*	-26%	-34%
COc1ccc(OC(=O)N(C)C[C@@H]2OCc3cnnn3CCCC(=O)N([C@H](C)CO)C[C@H]2C)cc1	·	·	-24%	·	-3%	·
Cc1cc(/C=C2\C(=O)NC(=O)N(c3cccc(Br)c3)C2=O)c(C)n1C	22%[59 µM]	26%	-12%	-11%	?	4%
CCOc1ccc(CN(CCc2ccc3c(c2)OCO3)Cc2cccc(C)c2)cc1	0.89µM*	?	·	22µM*	?	?
CCOC(=O)[C@@H]1[C@H]2COc3ccc(Br)cc3[C@@H]2N2C(=O)N(c3cccc(C)c3)C(=O)[C@]12C	9%	20%	-17%	-17%	-2%	-27%
CCC1CCCCN1CCCNS(=O)(=O)c1ccc2c(c1)oc(=O)n2C (stereo unspecified)	·	50%	0%	-15%	34%	-19%
CC1(C)CN=C(NCc2ccccc2)S1	·	41%	-7%	-13%	-4%	·
COc1ccc(CNCCc2ccc3c(c2)OCO3)cc1Br	5µM*	-15%	-3%	18µM*	0%	50µM*
O=C(C[n+]1ccccc1)c1ccc(Cl)cc1	2µM*	10%	-11%	?	·	-1%
CC(C)NC(=O)[C@H]1CN2CC[C@H]1C[C@@H]2Cn1cc(COc2ccccc2)nn1	·	·	·	·	43%[176 µM]	·
O=C1NC(=O)C(=Cc2ccc(Cl)cc2)C(=O)N1	·	·	·	·	40µM*	·
Cc1c(C(=O)c2cccc3ccccc23)c2cccc3c2n1[C@H](CN1CCOCC1)CO3	11µM*!	-9%	-19%	56µM*	?	·
C#C[C@H]1CN2CC[C@H]1C[C@@H]2COC(=O)Nc1ccc(Br)cc1	·	·	·	·	-5%[176 µM]	·
O=c1cc(CN2CC=C(c3ccccc3)CC2)c2c(ccc3ccccc32)o1	-3%[59 µM]	39%	-5%	-5%	?	-4%
CCC(=O)OC1(Cc2ccc(CC)cc2)CC(C)N(C)CC1C (stereo unspecified)	-4%	37%	0%	-3%	?	-11%
O=C(C1CCCCC1)N1CCC(c2nc3c(nnn3Cc3c(F)cccc3Cl)c(=O)[nH]2)CC1	11%[59 µM]	-11%	?	-12%[11.4 µM]	?	-5%
CCOC(=O)c1c(NC(NC(=O)CF)C(Cl)(Cl)Cl)sc2c1CCCC2 (stereo unspecified)	45µM*	-6%	12µM*	40µM*	?	-36%
NC(=O)C1CCN(/C=C2\C(=O)NC(=O)N(Cc3ccco3)C2=O)CC1	?	?	?	79µM*	-9%	?
COc1ccc(CN2Cc3cc(-c4ccc(OC)cc4)ccc3-n3nncc3C2)cc1	·	·	3%	·	-12%	·
CCCCOP(=O)(c1ccc(N(C)C)cc1)C(Nc1ccccc1)c1ccccc1 (stereo unspecified)	45µM*	-32%	-8%	?	-28%	?
COc1ccccc1[N+](=O)[O-]	11%[0.501 µM]	23%	-4%	-11%	-29%	-4%
SMILES	G9a block	HP1b binding inh	PLK1 PBD inh	JMJD2A Tudor	ALOX12 inh	BAZ2B block
Cc1nc2cnc(N3CCNCC3)nc2n(C)c1=O	0%[12.7 µM]	·	·	·	?	·
CN1C[C@@H](CO)C=C2c3cccc4[nH]cc(c34)CC21 (stereo partly specified)	·	45%	·	-10%	·	·
CC(C)CN1Cc2ccccc2-n2ccnc2C12CCN(C(=O)c1ccoc1)CC2	·	·	·	·	-7%	·
Cc1cc(Br)ccc1N1C(=O)CC(=O)NC1=O	8%[59 µM]	-1%	-8%	-32%	45µM*	-33%
COc1ccc(CN2C(=O)NC(=O)/C(=C\c3cc(OC)c(OC)c(OC)c3)C2=O)cc1	?	-24%	8.4µM*	50µM*	?	?
CN(CC(=O)Nc1cccc(F)c1)CC(=O)Nc1cccc(S(=O)(=O)N(C)c2ccccc2)c1	·	40µM*	0%	0.89µM*	135%	·
COc1cc(CNCCc2ccc3c(c2)OCO3)ccc1O	0%[0.501 µM]	37%	5%	-15%	?	2%
O=C1N=C(N2CCCCC2)SC1=C1CCCCC1	25µM*	36%	-10%	3%	27%	-4%
CN1CCN(C(=O)Cc2c[nH]c3ncc(-c4ccc([S+](C)(=O)[O-])cc4)cc23)CC1	·	·	·	·	4%[176 µM]	·
CCCC(C)c1nnc(NC(=O)CCS(=O)(=O)c2ccccc2)s1 (stereo unspecified)	4µM*	?	4.7µM*	50µM*	?	?
CCOC(=O)c1cc2c(cn1)[C@@H](CCO)NC2	·	13%	-3%	45µM*	-12%	·
Cc1[nH]c2ccccc2c1C1=CCNCC1	50µM*	-9%	-6%	?	10%	?
CCCCc1ccc2[nH]c(C)c(CCN)c2c1	·	·	·	·	3.2µM*	·
CCCCCn1c(SCCCC)nc2c1c(=O)[nH]c(=O)n2C	?	-36%	27µM*	?	?	-3%
CCOc1ccc(-n2c(/C=C/c3ccccc3)nc3ccccc3c2=O)cc1	30%[59 µM]	31%	·	-16%	1%	8%
CC(N)Cc1c[nH]c2ccc(Cl)cc12 (stereo unspecified)	·	28%	-2%	-10%	-13%	·
CCCCn1c(O)c(C(CC)=NC(C)c2ccccc2)c(=O)[nH]c1=O (stereo unspecified)	15%	7%	-9%	-22%	?	?

Bioassay records: PubChem BioAssay, National Center for Advancing Translational Sciences (NCATS)
